From PubChem BioAssay (NCI) come the findings set out here.

Values joined by “and” are separate entries in the source; they are usually repeats but may differ in a detail not shown here. Equal values may be shown once. Compounds without any hit were thinned out: in the full panel of roughly 83,000, 20% have a hit.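 For each line, cells grew in 96-well plates with the test compound present at a single concentration for 48 hours.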 Active and inactive are the calls of the source. The calls were made as follows: active = growth percent below 10; inactive = the rest.

Test systems include SK-MEL-2 melanoma; EKVX NSCLC; SN12C renal; UO-31 renal; TK-10 renal; ACHN renal; CAKI-1 renal; A498 renal; CCRF-CEM leukemia; MOLT-4 leukemia.
Holding throughout (assay): NCI-60 one-dose screen, 48 h (100 = growth as untreated, 0 = no growth, -100 = all killed)
What all share (conditions): 10 µM unless noted

For the molecule `C[C@H](Nc1ncnc2ccc(-c3cnc(Cl)c(NS(C)(=O)=O)c3)cc12)c1ccccc1`, the growth in the assay on SK-MEL-2 melanoma is -84.9% (active); in the assay on EKVX NSCLC, -34.3% (active); in the assay on SN12C renal it was 13.4% (inactive); with UO-31 renal, -63.5% (active); with TK-10 renal, -82.3% (active); in the assay on ACHN renal, 9.8% (active). Also, the growth in the assay with CAKI-1 renal is -22.4% (active); in the assay with A498 renal, -23.8% (active); with CCRF-CEM leukemia, 7.38% (active); in the assay on MOLT-4 leukemia, -16.5% (active).

On to `COc1ccc(C2C(C#N)=C(/N=C/c3ccc(Cl)cc3)Oc3c2sc2c(C)cccc32)cc1` (stereo not given), for which the growth with SK-MEL-2 melanoma was -12.9% (active); in the assay with EKVX NSCLC, 42.5% (inactive); in the assay on SN12C renal, 42.4% (inactive); with UO-31 renal, 37.1% (inactive); in the assay on TK-10 renal, 76.9% (inactive); in the assay on ACHN renal, 49.1% (inactive). Also, the growth in the assay on CAKI-1 renal is 39% (inactive); in the assay with A498 renal, -11.5% (active); with CCRF-CEM leukemia, 18.7% (inactive); in the assay with MOLT-4 leukemia, 17% (inactive).

`C#CCN(C)CCCOc1ccc(NCc2ccc(/C=C/C(=O)NO)cc2)cc1Cl`: the growth in the assay with SK-MEL-2 melanoma was -6.42% (active); in the assay on EKVX NSCLC it was 16.3% (inactive); in the assay on SN12C renal it was 12.1% (inactive); in the assay on UO-31 renal, -57.4% (active); with TK-10 renal, -12% (active); in the assay with ACHN renal, -41.4% (active). The growth in the assay on CAKI-1 renal was -35.9% (active); with A498 renal it was -72.2% (active); in the assay with CCRF-CEM leukemia, 10.7% (inactive); with MOLT-4 leukemia, 15.7% (inactive).

As for `CCCCCCCCCC(=O)NC(C)(C)C(=O)N1CCC[C@H]1C(=O)N[C@@H](CC(C)C)C(=O)N[C@@](C)(CC)C(=O)N[C@@H](CCC(N)=O)C(=O)N[C@H](CCC(N)=O)C(=O)NC(C)(C)C(=O)NC(C)(C)C(=O)N[C@@H](CCC(N)=O)C(=O)N[C@H](CC(C)C)C(=O)N[C@H](CO)CC(C)C`, the growth in the assay on SK-MEL-2 melanoma is -86.8% (active) and -74.3% (active); in the assay with EKVX NSCLC it was -87.8% (active) and -64.6% (active); in the assay with SN12C renal, -86.4% (active) and -84.1% (active); in the assay with UO-31 renal, -94% (active) and 26.4% (inactive); with TK-10 renal, -70.9% (active) and 14.9% (inactive); in the assay on ACHN renal, -85.3% (active) and 18.4% (inactive). Besides, the growth is -67.5% (active) and 5.79% (active) in the assay with CAKI-1 renal; -91.3% (active) and -31.5% (active) with A498 renal; -72% (active) and -39.7% (active) in the assay with CCRF-CEM leukemia; -81.5% (active) and -26.1% (active) in the assay with MOLT-4 leukemia.

With `COc1ccc(/C=N/NC(=O)c2c(N)nn(C)c2Nc2ccccc2)cc1Oc1ccccc1`, the growth is 101% (inactive) in the assay on SK-MEL-2 melanoma; 88.1% (inactive) in the assay with EKVX NSCLC; 95.5% (inactive) in the assay on SN12C renal; 71.7% (inactive) in the assay with UO-31 renal; 102% (inactive) in the assay on TK-10 renal; 95.8% (inactive) in the assay on ACHN renal. Further, the growth is 86.6% (inactive) in the assay with CAKI-1 renal, 98.6% (inactive) with A498 renal, 94.3% (inactive) with CCRF-CEM leukemia and 90.4% (inactive) with MOLT-4 leukemia.

Consider `O=C(Nc1cccc(Cl)c1)Nc1nc2cc([N+](=O)[O-])ccc2o1`, for which the growth in the assay with SK-MEL-2 melanoma is 45.5% (inactive); with EKVX NSCLC, 27.8% (inactive); in the assay on SN12C renal it was 35.3% (inactive); in the assay on UO-31 renal it was 59.3% (inactive); in the assay with TK-10 renal, 94.9% (inactive); in the assay with ACHN renal, 47.8% (inactive). Moreover, the growth with CAKI-1 renal is 62% (inactive); in the assay with A498 renal, 28.3% (inactive); with CCRF-CEM leukemia, 25% (inactive); in the assay with MOLT-4 leukemia, 33.8% (inactive).

`C#C[C@]1(O)CC[C@H]2[C@@H]3CC=C4c5sc(N(C)c6ccccc6)nc5CC[C@]4(C)[C@H]3CC[C@@]21C`: the growth with SK-MEL-2 melanoma is 85.8% (inactive); in the assay on EKVX NSCLC, 103% (inactive); in the assay with SN12C renal it was 91.2% (inactive); with UO-31 renal, 106% (inactive); in the assay with TK-10 renal, 137% (inactive); in the assay with ACHN renal, 92.1% (inactive). Besides, the growth in the assay with CAKI-1 renal was 92.3% (inactive); in the assay with A498 renal, 88.4% (inactive); with CCRF-CEM leukemia, 44.3% (inactive); in the assay on MOLT-4 leukemia, 31.3% (inactive).

Consider `COc1cc(OC)cc(-c2cc(-c3c[nH]c4ccccc34)nc(-c3c[nH]c4ccccc34)c2C#N)c1`, for which the growth was 88.4% (inactive) with SK-MEL-2 melanoma; 91.5% (inactive) with EKVX NSCLC; 95.1% (inactive) in the assay with SN12C renal; 71.3% (inactive) with UO-31 renal; 124% (inactive) in the assay on TK-10 renal; 97.2% (inactive) in the assay on ACHN renal. Moreover, the growth is 91% (inactive) in the assay with CAKI-1 renal, 96.7% (inactive) in the assay on A498 renal, 97.2% (inactive) with CCRF-CEM leukemia and 98.6% (inactive) in the assay with MOLT-4 leukemia.

Regarding `CC(=O)Nc1nc(C)c(-c2csc(Nc3ccccc3)n2)s1`, the growth in the assay with SK-MEL-2 melanoma is 18.8% (inactive); in the assay with EKVX NSCLC it was -0.417% (active); with SN12C renal it was 24.4% (inactive); with UO-31 renal it was 10.9% (inactive); in the assay on TK-10 renal it was 31.4% (inactive); with ACHN renal it was 17.2% (inactive). The growth was 28.6% (inactive) with CAKI-1 renal, 16% (inactive) in the assay with A498 renal, 27.1% (inactive) with CCRF-CEM leukemia and 16.6% (inactive) in the assay with MOLT-4 leukemia.

Take `C(=N\Nc1nc(N/N=C/c2ccc3c(c2)OCO3)nc(N2CCCCC2)n1)/c1ccc2c(c1)OCO2`: the growth is 103% (inactive) in the assay on SK-MEL-2 melanoma; 93.7% (inactive) in the assay with EKVX NSCLC; 79.7% (inactive) in the assay with SN12C renal; 74.4% (inactive) in the assay with UO-31 renal; 121% (inactive) in the assay on TK-10 renal; 94.9% (inactive) with ACHN renal. The growth with CAKI-1 renal was 98.9% (inactive); in the assay on A498 renal, 51.7% (inactive); in the assay with CCRF-CEM leukemia it was 20.4% (inactive); in the assay on MOLT-4 leukemia it was 56.3% (inactive).

Consider `O=C(CCCCCCN1CC(=O)N2[C@@H](C3CC3)c3[nH]c4ccccc4c3C[C@H]2C1=O)NO`, for which the growth is 76.5% (inactive) in the assay on SK-MEL-2 melanoma; 85.7% (inactive) with EKVX NSCLC; 79% (inactive) with SN12C renal; 70.1% (inactive) in the assay with UO-31 renal; 79.2% (inactive) in the assay with TK-10 renal; 67.6% (inactive) in the assay on ACHN renal. In addition, the growth with CAKI-1 renal was 69.3% (inactive); in the assay on A498 renal it was 98.8% (inactive); in the assay with CCRF-CEM leukemia, 19.9% (inactive); in the assay with MOLT-4 leukemia, 16% (inactive).

On to `CC1=C(C)C(=O)C(Nc2cccc(C(=O)OC(C)(C)C)c2)=C(Cl)C1=O`, for which the growth in the assay with SK-MEL-2 melanoma is 95.8% (inactive); in the assay on EKVX NSCLC, 90.2% (inactive); in the assay on SN12C renal it was 84.1% (inactive); in the assay with UO-31 renal, 86.5% (inactive); in the assay on TK-10 renal, 116% (inactive); with ACHN renal, 79.6% (inactive). For the same molecule, the growth in the assay on CAKI-1 renal was 76.1% (inactive); with A498 renal, 59.8% (inactive); with CCRF-CEM leukemia, 21.9% (inactive); in the assay on MOLT-4 leukemia, 45.3% (inactive).
